KB-3-1 cytotox – kills parental KB-3-1 adenocarcinoma cells | KB-3-1 viability, CellTiter-Glo ATP luminescence, 72 h | Potency, µM (top dose mostly 46.1 µM), most hits filed as cytotoxic | 400,000 tested, 1.4% active | AID 1347075; further: potency means the concentration at half of the fitted maximal effect; on the % scale 0 is the no-effect control and ±100 the full control effect; nearly all actives have a fitted effect of over 60% in size
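Cytotoxicity in the drug-sensitive parental line KB-3-1 was scored as loss of CellTiter-Glo luminescence following 72 h incubation with compound. Values come from curve fitting of normalized concentration-response data.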
DRD3 antagonist – D3 dopamine receptor (human) antagonism. P35462. D3R cells, DiscoveRx beta-arrestin luminescence, antagonist mode; hits give low values. max response, negative = inhibition, %. 360,000 tested, 2.5% active. AID 652054; in the data active means max response below about -50%; inconclusive means no clear call, values can overlap the other calls; further: on the % scale 0 is the no-effect control and ±100 the full control effect
Target sequence (P35462 whole entry, looked up): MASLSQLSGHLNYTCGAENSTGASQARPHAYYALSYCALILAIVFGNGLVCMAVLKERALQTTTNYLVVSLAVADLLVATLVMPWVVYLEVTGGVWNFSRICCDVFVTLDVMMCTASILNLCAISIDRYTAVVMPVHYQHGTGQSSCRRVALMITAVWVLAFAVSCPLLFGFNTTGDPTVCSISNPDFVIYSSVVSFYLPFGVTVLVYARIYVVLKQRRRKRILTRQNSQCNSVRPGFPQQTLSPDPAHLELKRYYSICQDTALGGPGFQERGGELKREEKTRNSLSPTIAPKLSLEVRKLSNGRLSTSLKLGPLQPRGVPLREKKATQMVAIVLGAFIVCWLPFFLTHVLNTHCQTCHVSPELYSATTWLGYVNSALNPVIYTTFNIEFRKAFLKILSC
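Cells expressing the human receptor were seeded at 1500 cells/well, incubated overnight at 37 degrees C in 5% CO2, then exposed to library compounds with dopamine controls for 90 minutes at 37 degrees C before luminescent detection.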
SW480 rerep – induces DNA re-replication in SW480 colon adenocarcinoma cells. SW480 DNA re-replication, Hoechst DNA content imaging, 48 h. Potency, µM (top dose mostly 46.1 µM), for inactives: at the highest dose re-replication activation, usual class: activators. 340,000 tested, 1.8% active; further: potency means the concentration at half of the fitted maximal effect; % of control where 0% means no effect; nearly all actives have a fitted effect of over 55% in size
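First, 250 cells per well were seeded. Next, compound or vehicle (23 nL) was pinned in, plates sat 48 hr at 37 C. Finally Hoechst was added for 40 min before fluorescence scanning.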
KB-V1 MDR tox – kills drug-selected multidrug resistant KB-V1 cells. 400,000 tested, 3.4% active. KB-V1 MDR cells viability, CellTiter-Glo, 72 h. Potency, µM (highest dose often 46.1 µM), usual class: cytotoxic; further: potency means the concentration at half of the fitted maximal effect; on the % scale 0 is the no-effect control and ±100 the full control effect; nearly all actives have a fitted effect of over 60% in size
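Readout: CellTiter-Glo luminescence, 10 min after addition. Cells: KB-V1 MDR subline, 72 h at 37 degrees C with compound. Analysis: corrected, normalized data fitted to concentration-effect curves.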
MCF10A rerep – inducers of DNA re-replication in MCF 10A breast cells | MCF 10A DNA re-replication, Hoechst nuclear intensity, 48 h | Potency, µM (highest dose often 46.1 µM), inactives show at the top dose activity, positive = re-replication, most hits filed as activators | 350,000 tested, 2.9% active | AID 624296; further: potency means the concentration at half of the fitted maximal effect; % of control where 0% means no effect; nearly all actives have a fitted effect of over 50% in size
DRD3 agonist – D3 dopamine receptor (human) agonism; max activation, %; D3R DiscoveRx beta-arrestin cells, luminescence, 90 min; P35462; 410,000 tested, 0.58% active; in the data active means max activation above about 30%; further: 0% is about no effect
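Agonist mode: compounds and dopamine controls were applied to plated cells for 90 min at 37 degrees C after an overnight attachment at 1500 cells/well. Luminescent read-out followed 30 - 60 minutes at room temperature with DiscoveRx detection reagent.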
* marks the source's active call; other numbers are inactive results; i = inactive; ? = inconclusive; . = not tested or not shown; [ ] = another dose, or the depositor's remark. An excerpt weighted towards active compounds, which were near 8.9% of everything screened. Unless noted, the call rests on the fitted dose curve; in most records, active means well fitted curve in the direction sought with a large enough effect; inconclusive means small, poorly fitted or top-dose-only effect, or another doubt; inactive means no such curve, though single readings can be large; an effect the other way counts as inactive or inconclusive.

SMILES | KB-3-1 cytotox | DRD3 antagonist | SW480 rerep | KB-V1 MDR tox | MCF10A rerep | DRD3 agonist
CN1/C(=C/C(=O)c2nc(S(C)(=O)=O)ncc2Cl)C(C)(C)c2ccccc21 | ? | -4 | 12µM* | ? | ? | -11
OC(COc1ccc(CNCCc2ccccc2F)cc1)CN1CCCCC1 (configuration not stated) | i | -23 | ? | i | 18µM* | -3
COc1ccc([N+](=O)[O-])cc1NC(=O)C(C)OC(=O)/C=C/c1ccco1 (configuration not stated) | i | -14 | -105% | ? | 0% | 6
NNc1nc(-c2ccccc2Cl)nc2ccccc12 | i | -92* | -5% | i | -3% | -10
Cc1ccn2cc(-c3cccc(NS(C)(=O)=O)c3)nc2c1 | i | -13 | 0% | i | -13% | 6
CCn1c(CN2CCCCC2)nc2cc(NC(=O)c3cc(OC)c(OC)c(OC)c3)ccc21 | i | . | . | i | . | -11
COc1ccc(C(=O)CC2(O)C(=O)N(Cc3cccc(C(F)(F)F)c3)c3ccccc32)cc1 (configuration not stated) | ? | . | . | 15µM* | . | 4
CC(=O)c1c(C)n(-c2ccc(C)cc2)c2ccc(OC(=O)COc3ccccc3)cc12 | i | . | . | ? | . | -12
CCc1ccc(NC(=O)CSc2ccnc(=O)[nH]2)cc1 | i | . | . | i | . | -1
COc1ccc(C(=O)Nc2nnc(SCc3cc(=O)n4cc(Cl)ccc4n3)s2)cc1 | . | . | . | . | . | 7
COc1cc2c(cc1OC)C(C)N(C(=O)c1cc(Cl)nc(Cl)c1)CC2 (configuration not stated) | ? | 9 | 8.2µM* | i | 9.2µM* | -10
C[C@]12c3[nH]c4cc(-c5ccco5)ccc4c3CCN1C(=O)[C@@H](CC(=O)NCc1ccco1)C[C@@H]2C(=O)N1CCCCC1 | ? | -26 | ? | ? | ? | -19
COC(=O)c1ccc2nc(C)cc(Nc3cccc(Cl)c3C)c2c1 | i | . | . | i | . | -11
Cc1ccc(NC(=S)Nc2ccc(Cl)c(Cl)c2)c(OC(F)F)c1 | ? | 48 | -2% | 18µM* | ? | -1
C(#Cc1ccccc1)C[N+]1(CC#Cc2cccc3ccccc23)CCCC1 | 16µM* | 4 | 4% | i | ? | -14
Cc1ccc(NC(=O)C2CCCN(c3cnccn3)C2)cc1Cl (configuration not stated) | . | . | . | . | . | 3
CCSc1cc(C)nc2c(-c3ccc(Cl)cc3)c(C)nn12 | i | 13 | 18µM* | i | 15µM* | 25
CCC(C)c1ccc(NC(=S)NC2CCN(Cc3ccccc3)CC2)cc1 (configuration not stated) | ? | ? | ? | ? | ? | -13
O=C(COc1ccc(C(=O)c2ccc(F)cc2)cc1)NCc1ccc(F)cc1 | 4.1µM* | 12 | 15µM* | 9.2µM* | 1.5µM* | 3
O=C(NCc1ccccn1)c1cc(-c2ccccc2)nc2ccccc12 | i | -11 | ? | i | 4% | 6
N#Cc1c(-n2cccc2/C=N/O)sc2c1CCCC2 | i | 39 | 2% | 23µM* | 1% | 9
CCCNC(=O)c1cc(C2CCCCN2S(=O)(=O)c2ccccc2)on1 (configuration not stated) | i | -24 | . | i | . | -13
Cc1ccc(OCC(=O)OC2CCCN(C)C2)cc1 (configuration not stated) | i | -4 | 19% | i | ? | 1
CCCN1CCc2c(sc(NC(=O)Cc3ccc(F)cc3)c2C(N)=O)C1 | i | -59* | ? | i | 16% | -19
Cc1cc(N2CCCCCC2)nc(-c2ccccc2O)n1 | ? | -4 | ? | i | ? | -8
CCOc1ccc(C(=O)Nc2c(C(=O)Nc3ccccc3OC)oc3ccccc23)cc1OCC | i | . | . | i | . | -11
C=CCN1C(=O)/C(=C2/Sc3ccc(OC)cc3N2C)SC1=Nc1cccc(O)c1 | i | 8 | ? | i | 5.8µM* | -1
CCOc1ccc(NC(=O)c2c(C)oc3nc(C)nc(N4CCOCC4)c23)cc1 | . | . | . | . | . | -3
